Hits are enriched below; roughly 3.9% of the tested compounds scored in any of these assays.
UBC9 SUMO inh: SUMOylation inhibition; 0.36% of 290,000 active; inhibition, % at 35 µM; P63279; AID 2006; HTRF SUMOylation assay, SAE1/SAE2 + UBC9, in vitro; in the data active = inhibition above about 50%, passing the limit was not always enough
Target sequence (P63279 whole entry, looked up): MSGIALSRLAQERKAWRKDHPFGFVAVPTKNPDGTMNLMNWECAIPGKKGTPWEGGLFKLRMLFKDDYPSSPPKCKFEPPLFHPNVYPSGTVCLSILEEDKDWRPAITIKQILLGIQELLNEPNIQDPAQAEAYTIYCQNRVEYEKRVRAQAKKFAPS
Cardio protect: modulators protecting cardiomyocytes from myocardial damage. 0.63% of 360,000 active. protection from H2O2 cell death, % at 20 µM. H9c2 cardiomyocytes, H2O2 injury protection, ATPLite, 2 h;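 active = compounds giving at least 50% protection of heart cells from peroxide-induced death in the single-dose screen, raw or plate-pattern-corrected value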
ALR inh: blocks human ALR sulfhydryl oxidase activity; P55789; purified ALR, DTT oxidation, H2O2 HRP-luminol luminescence; inhibition, % (test concentration not listed); 3.8% of 290,000 active; AID 485317;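 active = mean replicate inhibition above about 79%, with every replicate also reaching it, limit read from the data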
NTR1 agonist: NTR1 (human) agonism. P30989. NTR1-U2OS beta-arrestin-GFP spot imaging, agonist mode. activation, % at 20 µM. 0.17% of 330,000 active. AID 493036;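 active = activation at or above 40% of the spot to cytoplasm intensity ratio, with at least 20 cells analyzed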
Target sequence (P30989 whole entry, looked up): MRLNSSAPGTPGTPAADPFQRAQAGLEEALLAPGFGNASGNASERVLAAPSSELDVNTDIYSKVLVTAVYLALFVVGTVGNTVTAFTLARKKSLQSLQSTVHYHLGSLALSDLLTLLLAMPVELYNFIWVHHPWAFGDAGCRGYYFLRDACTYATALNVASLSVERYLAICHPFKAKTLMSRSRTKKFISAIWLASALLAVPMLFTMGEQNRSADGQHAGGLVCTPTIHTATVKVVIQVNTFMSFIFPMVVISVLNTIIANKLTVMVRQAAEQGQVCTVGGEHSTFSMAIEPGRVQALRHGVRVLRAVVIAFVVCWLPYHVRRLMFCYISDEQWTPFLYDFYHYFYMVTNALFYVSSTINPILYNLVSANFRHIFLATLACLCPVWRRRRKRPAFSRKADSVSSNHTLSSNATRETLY
Large screens that a line does not name were inactive.

CN(C)CCCNS(=O)(=O)c1cc(Cl)ccc1Cl	none
Nc1ccc(/C=C/C(=O)c2ccco2)cc1	ALR inh 98.9
Nn1c(COc2ccccc2)nnc1SC(F)F	none
COc1ccc2c(c1)c(C(=O)N/N=C/c1ccc(O)c(O)c1)c(C)n2C	ALR inh 100
CC(C)CSC1=NSC2=NC(=O)/C(=C\c3coc4ccccc4c3=O)C(=N)N12	none
CNC(=S)N/N=C/c1ccc(N(C)C)cc1	ALR inh 99.4
Fc1cccc(Cl)c1-c1nnc2ccc3ccccc3n12	ALR inh 98.3
Oc1ccc(-c2nc(=S)[nH][nH]2)cc1	none (no result: ALR inh)
CCOC(=O)C1CCN(c2cc3c(cc2NC(=O)c2cc(OC)ccc2Br)n(C)c(=O)n3C)CC1	UBC9 SUMO inh inconclusive (no result: ALR inh)
COc1ccc(/C=N/Nc2ncnc(Cl)c2N)cc1OC	none
COc1ccc(C(=O)NC2CCCCCC2)cc1OC1CCN(C(C)=O)CC1	ALR inh 93.3
CC(=O)Nc1ccc(SCC(=O)c2cc(C)n(-c3ccccc3)c2C)cc1	ALR inh 99
O=C(CC1C(=O)NCCN1Cc1ccccc1)NCCN1CCCCC1=O (stereo not given)	none
CC(C)CC(=O)Nc1ccc(Nc2ccccc2)cc1	ALR inh 99
NC(=O)c1ccsc1NC(=O)c1ccc([N+](=O)[O-])o1	Cardio protect 78 (no result: UBC9 SUMO inh)
O=C(Nc1ccc(O)c2c(=O)cc(-c3ccccc3Cl)oc12)c1ccc(Cl)cc1Cl	none
CCC1(CC)CNC(=O)NC1=O	none (no result: UBC9 SUMO inh, ALR inh, NTR1 agonist)
CCN(CC)S(=O)(=O)c1ccc(Nc2nc3ccccc3n3nnnc23)cc1	Cardio protect 82.6
Cc1cccc(/C=N/n2c(-c3ccco3)n[nH]c2=S)c1	ALR inh 97
Cc1ccc2nc(N3C(=O)CNC3=S)sc2c1	ALR inh 93
COc1ccc(N2CCN(C(=S)Nc3cccc(OC)c3)CC2)cc1	none
COc1ccc2nc(C)cc(N/N=C/c3cccc(OC)c3O)c2c1	ALR inh 87.4, NTR1 agonist 41.3
O=C(O)c1ccccc1C(=O)Nc1ccc(Nc2ccccc2)cc1	none (no result: UBC9 SUMO inh, ALR inh, NTR1 agonist)
CC(C)C[C@H](N)c1nnc(S(=O)(=O)Cc2ccc(F)cc2)o1	ALR inh 98
Cc1oc(-c2ccccc2F)nc1CS(=O)CC(=O)NCc1ccc(Cl)cc1 (stereo not given)	none
CCCOc1ccc(/C=N/NC(=O)CSc2ccccn2)cc1OC	none (no result: ALR inh)
O=C(COC(=O)C1CC1)Nc1ncc(Cl)cc1Cl	none (no result: UBC9 SUMO inh)
O=C(NNC(=S)Nc1ccccc1)Nc1ccccc1	none
N#CCCN(C(=O)CSc1ccc2c(c1)OCCO2)c1ccccc1	ALR inh 89
O=C(O)c1ccc(/C=N/n2cc(-c3ccccc3)[nH]c2=S)cc1	ALR inh 99.1
COc1ccc(OC)c(C(=O)COC(=O)c2ccc([N+](=O)[O-])o2)c1	Cardio protect 54.5 (no result: UBC9 SUMO inh)
CCOc1cccc(CN2CCCC(C(=O)c3cccc(C(F)(F)F)c3)C2)c1O (stereo not given)	none
Cc1c(N=Cc2ccc(-c3ccc(Cl)cc3)o2)c(=O)n(-c2ccccc2)n1C	none
COc1ccc(C=NNc2nc3c([nH]2)c(=O)n(C)c(=O)n3C)cc1	Cardio protect 73 (no result: UBC9 SUMO inh, ALR inh, NTR1 agonist)
S=c1[nH]nc(-c2ccco2)n1/N=C/c1ccccn1	ALR inh 98 (no result: Cardio protect)
CCC(C)(C)n1nnnc1CN1CCN(c2ccc(OC)cc2)CC1	ALR inh 93.5
COc1ccc(/C=N/NC(=O)c2ccncc2)cc1OC	none
COc1ccc2nc(-c3ccccc3)nc(SCC(=O)NCC3CCCO3)c2c1 (stereo not given)	none
O=[N+]([O-])c1ccc(-c2nc3ccc([N+](=O)[O-])cc3[nH]2)cc1	none
O=C(/C=C/c1ccc([N+](=O)[O-])cc1)Nc1cccc(C(=O)Nc2ccccc2C(=O)O)c1	ALR inh 91 (no result: NTR1 agonist)
CCOC(=O)c1c(C)[nH]c(C)c1C(=O)CSc1nc2ccccc2n1CCC#N	none
O=C1c2ccccc2NC2(CCCCC2)N1c1ccc(O)cc1	ALR inh 99
Cc1cc(Br)cc2c(C(=O)NCC3CCCO3)cc(-c3cccs3)nc12 (stereo not given)	none
O=C(CSCc1ccc(Cl)cc1Cl)Nc1ccc(O)cc1C(=O)O	ALR inh 98.5
Cn1ccnc1SCC(=O)c1ccc(Cl)cc1	none
CC(C)(C)OC(=O)NCc1ccc(NC(=O)c2nc[nH]c2C(=O)NCCCCNC(=O)c2[nH]cnc2C(=O)Nc2ccc(CNC(=O)OC(C)(C)C)cc2)cc1	Cardio protect 67 (no result: UBC9 SUMO inh)
COCCn1c(=NC(=O)CCS(=O)(=O)c2ccccc2)sc2cc(C(=O)OC)ccc21	none
COc1ccc(-n2c(C)cc(C(=O)CSc3ccc(NC(C)=O)cc3)c2C)cc1	ALR inh 97
O=[N+]([O-])c1ccc(O)c(C=Nc2cccc3ccccc23)c1	none
CC(C)COC(=O)N1CCCC1C(=O)O (stereo not given)	none
O=C(Nc1nccs1)c1ccc(S(=O)(=O)NCC2CCCCC2)cc1	none
COc1ccc(NC(=O)c2cccc3c(-c4cccnc4)coc23)cc1	none (no result: UBC9 SUMO inh, ALR inh, NTR1 agonist)
CCc1nc2ccc(C(=O)Nc3cccc(NS(C)(=O)=O)c3)cn2c1N(C)C(=O)Cc1ccccc1	none (no result: UBC9 SUMO inh, ALR inh, NTR1 agonist)
O=C(CCc1ccncc1)N1CCCC(Nc2ccc(F)c(F)c2)C1 (stereo not given)	ALR inh 95 (no result: UBC9 SUMO inh)
Cc1ccc(C)c(-c2nc3ccc(N)cc3[nH]2)c1	UBC9 SUMO inh 50, ALR inh 99
CN(C)/C=C1\C(=O)NN=C1C(F)(F)F	none
CCNC(=S)N1CCN(c2nc(-c3cccc(OC)c3)cs2)CC1	none
O=C(O)c1cccc2c(/C=N/Nc3ccccn3)c[nH]c12	ALR inh 98
Cc1nc2ccccc2cc1OCc1ccccc1	none
NC(=O)c1ccc(-c2ccc(Br)cc2)o1	ALR inh 98
Cc1nnc(Sc2cc(C(=O)NCCCN(C)Cc3ccccc3)c3ccccc3n2)s1	none
COc1ccc(NCc2nnc(SCC(=O)Nc3ccccc3OC)o2)cc1	none
CCn1c(CNc2ccc(F)cc2)nnc1SCCN1CCCCC1	ALR inh 98
CC(C)c1ccc(NC2CCCN(C(=O)C3=NN(C)C(=O)CC3)C2)cc1 (stereo not given)	ALR inh 98
O=C(c1ccccc1)N(Nc1ccccc1)c1ccccc1	ALR inh 76.1
CCOC(=O)C(Cc1ccccc1)C(=O)Nc1cccc(C)c1 (stereo not given)	none (no result: ALR inh)
COc1cc(-c2cc(NC(C)=O)c3ncc(-c4ccc(C(C)=O)cc4)n3c2)cc(OC)c1OC	Cardio protect 60.7 (no result: UBC9 SUMO inh, ALR inh, NTR1 agonist)
CCCCN(C(=S)Nc1cccc(C)c1C)c1c(N)n(CCC)c(=O)[nH]c1=O	none
c1ccc2[nH]c(C3CC3)nc2c1	none
C/C(=N\NC(=O)Cc1ccc(F)cc1)c1ccc(O)cc1	ALR inh 99.4
COc1cc(-c2n[nH]c(=S)n2/N=C/c2cccn2C)cc(OC)c1OC	ALR inh 96.5
COc1ccc(-c2nc(=S)[nH][nH]2)cc1	ALR inh 99
NNC(=O)c1cc2sccc2s1	ALR inh 98.4
NC(=O)c1cccc(-c2coc3c(C(=O)NCCc4ccccc4)cccc23)c1	Cardio protect 60 (no result: UBC9 SUMO inh, ALR inh, NTR1 agonist)

Screening results as filed in PubChem.
